The source of these data is the supplement of paper PMC11417369.

Whole data set: some 25,000 sequences, median “ln(normalized median fluorescence intensity)” near 6.7, cut for the highest 2% near 10. The sample as a whole holds a higher share of the highest values than the screen did.

In the assay the test system is PfHDP1 homeodomain (GST-tagged). As to the kind of experiment: gcPBM binding intensity (ln(normalized median fluorescence intensity)); higher = stronger DNA binding. The method, boiled down: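 The highest Masliner-normalised natural-log median intensity across replicate spots of either probe orientation is reported as binding intensity. GST-tagged P. falciparum DNA-binding domains expressed in E. coli were applied for 1 h to an Agilent 4 × 180k array of primer-extended double-stranded 36-bp intergenic genomic probes plus negative controls, and bound protein was detected with Alexa488 anti-GST antibody and scanned at 488 nm.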
For the sequence “AAAAAAAAAAAAAAATGTACATATTAAGTATAATTA [XGTACX_site4616]”, the “gcPBM binding intensity (ln)” value worked out at 6.23.
The result for “AGGAAAATTATGAATGGTACAGAATATATTAGGAGA [XGTACX_site6282]” reads 7.46.
Turning to “AAATAAATCTTATGCACACAAATAATTAATTAAACA [CACACA_site1693]”, the “gcPBM binding intensity (ln)” value worked out at 10.7.
Regarding “TACATTTTTATTTTTACACACATATTTATTTATATA [CACACA_site6609]”, the “gcPBM binding intensity (ln)” value is 7.06.
In the case of “ATATATATATAGTGCACACTTAAGAATATAAAGAGG [CACACA_site1151]”, the “gcPBM binding intensity (ln)” value is 10.7.
Turning to “ATTCTATTCTCCTTCACACACAAAAATATTTCATCA [CACACA_site2360]”, the “gcPBM binding intensity (ln)” value worked out at 6.98.
Regarding “TATATATATATATGTGCACACCAATTGTATGTAATA [CACACA_site3888]”, the “gcPBM binding intensity (ln)” value amounted to 10.5.
The result for “AGCTCTTGTCATTTTGCACACACACCGGTATAGGTT [CACACA_site5654]” reads 10.4; that for “TTCATATTATAGTGCACACAAAAATATATATATGGT [CACACA_site2855]”, 10.4; that for “TTTTCAATATATATTTGTACTTTATTTTATGATATT [GTGCAC_negctrl_site732]”, 6.71.
Next, “ATATTCTTCTAAAGGCGTACATCTACATTTATGAAA [XGTACX_site2145]”: 6.28; “TTTCTAATTCTTAGTGGTACACAGTTCTGCTGATAT [XGTACX_site2391]”: 6.09; “ATGGACTTTTATAGTTGTACATACTATGAGAACTTT [XGTACX_site2800]”: 7.08.
As to CAATATATTATATGGGTGCAAACCACATATAAATAA, the “gcPBM binding intensity (ln)” value was 8.55.
The result for “ACATATTATTCAAGTGCACACTTTATATTTATGATT [CACACA_site3295]” reads 8.81.
Next, “TATTTATTGTGACACTTTTATTATTTTATGATAAAA [CACACA_negctrl_site37]”: 6.6; “ATATTGACAAATATTACACACATATATATATATATA [CACACA_site4079]”: 9.39; TAATATTTTAATTGTGTGCACATTAATATTATAAAA: 10.3.
Turning to “TTTTTTTCTCTCTCTACACACAAGGTTTAATTTAAA [CACACA_site1690]”, the “gcPBM binding intensity (ln)” value stood at 6.81.
On to “TTATATTTTAAGAAATGTACATGATATAATTATCAA [XGTACX_site8693]”, for which the “gcPBM binding intensity (ln)” value amounted to 6.39.
As for “GAAATGTGATAATATACACACACGCATATATATATA [CACACA_site4332]”, the “gcPBM binding intensity (ln)” value turned out to be 8.82.
Next, “AAATAGTTGTTATGGGTGCAAACCACATATATATAA [GTGCAC_site9428]”: 8.79; “TTTTTCTTTATTAGCACACATAATATTATATATGTG [CACACA_site2629]”: 7.1.
Next, “AATCGAAATCGTGCACGGACACATGCAGTAGCCGAG [XGTACX_site6001]”: 10.2; “TATATATATATATTCACACATAAAAATAAAATAAAA [CACACA_site4774]”: 8.8.
